Measured values from PubChem BioAssay (EPA / NIEHS).
Results filed as inconclusive are left out. Activity calls are given as the source filed them. How the source made its calls: active means hit-call score of the fitted dose curve at least 0.9, where 1 is the maximum; inconclusive means response in the unintended direction; inactive means score below 0.9.

Target: Cytochrome P450 2C19 (Homo sapiens) (UniProt P33261)
Assay: NVS_ADME_hCYP2C19: NovaScreen (NVS) CYP450-related Enzyme Activity (ADME) Assay for human CYP2C19 (AID 2283113);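 further: potency for inhibition seen as loss of fluorescent signal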
How it was run: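 Chemicals first screened in duplicate at 10 uM against recombinant human enzyme produced in insect cells; confirmed actives then run as concentration series. Fluorogenic substrate turnover read by fluorescence after 1 h, normalised to acetonitrile.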

Row | SMILES | AC50
1 | CCCCCCCCCCCCCCC | 10 µM (active)
2 | CC(C)CCOCCC(C)C | 5 µM (active)
3 | CCCCCCCCCCCCCCCCCC[N+](C)(C)Cc1ccccc1 | 1.8 µM (active)
4 | Cc1ccc(N=Nc2c(O)ccc3ccccc23)c(C)c1 | 0.565 µM (active)
5 | c1cc[nH]c1 | 0.992 µM (active)

Target: human AKT serine/threonine Kinase 1 (AKT1), AKT1 (gene 207) (UniProt P31749)
Assay: NVS_ENZ_hAKT1: NovaScreen (NVS) Enzymatic Assay for human AKT serine/threonine Kinase 1 (AKT1) (AID 2283138)
How it was run: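 Fluorescence and mobility-shift readout of kinase activity, taken 1 h post-dosing in a cell-free format with recombinant protein. Primary screen at 25 uM in duplicate; hits (e.g. 30% inhibition) retested in concentration series topping at 50 uM.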

human AKT serine/threonine Kinase 1 (AKT1), AKT1 (gene 207), sequence (P31749 whole entry, looked up): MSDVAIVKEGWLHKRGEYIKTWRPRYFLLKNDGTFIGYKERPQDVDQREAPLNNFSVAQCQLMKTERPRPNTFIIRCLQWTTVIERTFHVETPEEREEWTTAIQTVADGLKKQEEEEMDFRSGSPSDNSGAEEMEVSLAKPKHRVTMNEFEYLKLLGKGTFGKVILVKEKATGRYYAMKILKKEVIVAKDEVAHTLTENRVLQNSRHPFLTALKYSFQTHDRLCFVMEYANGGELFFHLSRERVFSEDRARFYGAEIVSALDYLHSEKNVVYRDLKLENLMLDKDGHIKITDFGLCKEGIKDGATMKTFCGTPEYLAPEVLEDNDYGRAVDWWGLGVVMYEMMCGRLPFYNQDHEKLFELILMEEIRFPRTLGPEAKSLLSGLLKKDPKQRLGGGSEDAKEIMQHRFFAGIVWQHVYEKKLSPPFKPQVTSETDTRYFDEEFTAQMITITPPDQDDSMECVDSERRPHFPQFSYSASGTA

Row | SMILES | outcome
6 | O=C(CCCN1CCC(O)(c2ccc(Cl)cc2)CC1)c1ccc(F)cc1 | inactive
7 | CCC(C)c1ccccc1O (centres undefined) | inactive
8 | CCCCCCCCCCCCOS(=O)(=O)O | inactive

Target: human Beta-secretase (BACE), BACE1 (gene 23621) (UniProt P56817)
Assay: NVS_ENZ_hBACE: NovaScreen (NVS) Enzymatic Assay for human Beta-secretase (BACE) (AID 2283140);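 further: hits are inhibitors that reduce fluorescent substrate signal versus DMSO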
How it was run: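 SF9-expressed enzyme, cell-free; fluorescent substrate readout after 1 h. Screened at 25 uM single concentration, duplicate; hits retested in concentration series. Activity relative to DMSO baseline, loss-of-signal.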

human Beta-secretase (BACE), BACE1 (gene 23621), sequence (P56817 whole entry, looked up): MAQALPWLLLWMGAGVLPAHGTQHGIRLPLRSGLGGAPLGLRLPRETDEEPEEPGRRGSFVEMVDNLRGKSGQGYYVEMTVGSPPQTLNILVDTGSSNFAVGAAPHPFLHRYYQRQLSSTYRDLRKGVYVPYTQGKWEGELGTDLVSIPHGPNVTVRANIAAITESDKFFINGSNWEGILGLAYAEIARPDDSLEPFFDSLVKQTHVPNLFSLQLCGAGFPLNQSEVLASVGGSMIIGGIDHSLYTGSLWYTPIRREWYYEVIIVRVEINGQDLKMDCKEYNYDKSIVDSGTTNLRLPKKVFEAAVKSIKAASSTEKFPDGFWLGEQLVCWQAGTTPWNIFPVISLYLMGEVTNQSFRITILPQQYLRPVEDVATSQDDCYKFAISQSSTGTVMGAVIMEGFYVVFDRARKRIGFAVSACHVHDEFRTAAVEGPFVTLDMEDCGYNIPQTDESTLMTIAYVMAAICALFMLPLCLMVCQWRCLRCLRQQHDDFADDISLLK

Row | SMILES | outcome | AC50
9 | CN(Cc1cnc2nc(N)nc(N)c2n1)c1ccc(C(=O)N[C@@H](CCC(=O)O)C(=O)O)cc1 | inactive | –
10 | CCOC(C)=O | inactive | –
11 | CCCCc1oc2ccccc2c1C(=O)c1cc(I)c(OCCN(CC)CC)c(I)c1 | – | 3.91 µM (active)
12 | CNNCc1ccc(C(=O)NC(C)C)cc1 | inactive | –
13 | CCCCCCCCCCCCOS(=O)(=O)O | – | 2.91 µM (active)
14 | NS(=O)(=O)O | inactive | –
